Screens as filed in PubChem BioAssay.
Shown is part of a subset that was picked to be rich in hits.
Sfp PPTase inh: qHTS Assay for Inhibitors of Bacillus subtilis Sfp phosphopantetheinyl transferase (PPTase); 4'-phosphopantetheinyl transferase ffp (Bacillus subtilis), Q9F4F7; Biochemical Sfp PPTase activity, qHTS; Potency, µM, for inactives: largest response in the series, negative = inhibition, most hits filed as inhibitors; hit rate 3.5% among 310,000; AID 1490, 2009;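 further: the enzyme is Sfp with the accession as filed and its product quenches rhodamine fluorescence; 0% = enzyme reaction without inhibitor and -100% = no enzyme wells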
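Sfp 15 nM + cpd, 15 min RT; start w/ rhodamine-CoA 5 uM, BHQ-2-YbbR 12.5 uM (final); 50 mM Hepes pH 7.6, 10 mM MgCl2, 0.01% NP-40, 0.01% BSA; read 525/598 nm at 0 and 30 min.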
GRP78 ERSR act: qHTS for Inducers of the Endoplasmic Reticulum Stress Response (ERSR) in Human Glioma: qHTS; AID 602332, 2012; Potency, µM, for the others: at the top dose activation, hits mostly activators; hit rate 0.02% among 420,000; U87-MG GRP78 promoter luciferase reporter, 16 h; further: series mostly up to about 76 µM; % of control where 0% means no effect; nearly all actives have a fitted effect of over 35% in size
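ERSR induction read as luciferase luminescence (Bright-Glo, 10 min at room temperature) in stably transfected human U87-MG glioma cells exposed to compounds for 16 h, using GRP78 as sensor.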
ALOX12 inh: Primary qHTS assay for inhibitors of human arachidonate 12S-lipoxygenase (ALOX12): Round 2; hit rate 1.1% among 580,000; AID 1671190, 2021; Polyunsaturated fatty acid lipoxygenase ALOX12 (Homo sapiens), P18054; Potency, µM (top dose mostly 108 µM), for inactives: top-dose activity change, negative = inhibition, actives largely listed as inhibitors; purified 12hLO, xylenol orange hydroperoxide absorbance; further: on the % scale 0 is the no-effect control and ±100 the full control effect
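Hydroperoxide product was detected by ferrous iron/xylenol orange as the 573 to 405 nm absorbance ratio. Arachidonic acid at 40 uM (final) was turned over for 30 min at room temperature by 150 nM human 12hLO, pH 7.0 Hepes buffer, after 15 min compound preincubation.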
VDR inhibitor: Inhibitors of the vitamin D receptor (VDR): qHTS | Vitamin D3 receptor (Homo sapiens), P11473 | VDR-SRC2-3 peptide fluorescence polarization, 2 h | Potency, µM, for inactives: max response, negative = inhibition, most hits filed as inhibitors | hit rate 0.93% among 400,000 | AID 504847, 2011; further: on the % scale 0 is the no-effect control and ±100 the full control effect
Target sequence (P11473 whole entry, looked up): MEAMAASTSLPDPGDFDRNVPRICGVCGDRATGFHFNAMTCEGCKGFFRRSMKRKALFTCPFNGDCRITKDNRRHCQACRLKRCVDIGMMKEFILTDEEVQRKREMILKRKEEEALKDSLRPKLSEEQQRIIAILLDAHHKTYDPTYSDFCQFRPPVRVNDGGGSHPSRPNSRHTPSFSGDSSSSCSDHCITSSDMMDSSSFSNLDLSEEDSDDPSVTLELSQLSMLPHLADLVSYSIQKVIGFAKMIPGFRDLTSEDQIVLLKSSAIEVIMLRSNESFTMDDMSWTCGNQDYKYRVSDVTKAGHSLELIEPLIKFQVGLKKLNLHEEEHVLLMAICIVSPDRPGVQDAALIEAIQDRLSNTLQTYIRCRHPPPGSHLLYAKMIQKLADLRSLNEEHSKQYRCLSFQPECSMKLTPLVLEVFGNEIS
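Compounds are added to VDR with labelled SRC2-3 coactivator peptide and held 2 h at room temperature. Inhibition of the VDR–peptide interaction is then read as a change in fluorescence polarization.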
G9a block: qHTS Assay for Inhibitors of Histone Lysine Methyltransferase G9a; G9a H3K9 monomethylation, AlphaScreen, 2 h; hit rate 8.8% among 350,000; Potency, µM (titrated, usually from 102 µM), without a hit: top-dose activity, negative = inhibition, usual class: inhibitors; Histone-lysine N-methyltransferase EHMT2 (Homo sapiens), Q96KQ7; AID 504332, 2011; further: on the % scale 0 is the no-effect control and ±100 the full control effect; nearly all actives have a fitted effect of over 75% in size
Target sequence (Q96KQ7 913-1193 limits assumed): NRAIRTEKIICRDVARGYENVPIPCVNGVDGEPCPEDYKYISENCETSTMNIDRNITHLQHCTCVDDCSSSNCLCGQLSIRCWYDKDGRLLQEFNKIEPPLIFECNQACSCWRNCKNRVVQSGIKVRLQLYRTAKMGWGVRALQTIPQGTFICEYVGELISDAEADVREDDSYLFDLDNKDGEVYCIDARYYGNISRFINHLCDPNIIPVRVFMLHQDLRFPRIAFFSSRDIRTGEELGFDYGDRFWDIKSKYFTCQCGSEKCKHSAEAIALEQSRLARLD
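Readings reflect AlphaScreen signal from monomethyl-H3K9 antibody detection. HMT at 20 nM; substrate b-H3K9 500 nM; cofactor SAM 20 uM; 2 h RT reaction; compounds tested as titrations in qHTS with 15 min preincubation.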
Numbers without * were called inactive; ? = inconclusive; nt = no result shown; ! = a repeat was not active; [ ] = another dose, or the depositor's remark. The call rests on the fitted dose curve; in most records, active means well fitted curve in the direction sought with a large enough effect; inconclusive means small, poorly fitted or top-dose-only effect, or another doubt; inactive means no such curve, though single readings can be large; an effect the other way counts as inactive or inconclusive. Potency means the concentration at half of the fitted maximal effect.

SMILES	Sfp PPTase inh	GRP78 ERSR act	ALOX12 inh	VDR inhibitor	G9a block
CCN(C(=O)CSc1nnc(Nc2ccccc2C)s1)C1CCS(=O)(=O)C1 (configuration not stated)	3.1%	-4.7%	-0.4%	8.6%	50.1µM*
Cc1cccc(C(=O)NC(=S)Nc2ccc(Cc3ccncc3)cc2)c1	-29.4%	6.9%	44.7µM*	-6.7%	31.6µM*
CCN(CC)S(=O)(=O)c1ccc(C)c(NC(=O)CNCc2ccccc2OC)c1	?	0.6%	12.9%	1.3%	25.1µM*
COc1ccc(NC(=O)c2ccc(-c3ccc(S(=O)(=O)N4CCCC4)cc3)cc2)cc1Cl	nt	nt	2.0%	nt	nt
COc1ccc(N2CCN(Cc3cc4c(cc3Br)OCCO4)CC2)cc1	-7.3%	-7.8%	0.0%	-19.1%	28.2µM*
O=[N+]([O-])c1ccc(O)c2ncccc12	-24.9%	-6.9%	?	39.8µM*!	?
COc1cc(C(F)(F)F)c(C(=O)NCc2cccc(Cl)c2)cn1	8.8%	-1.2%	0.0%	4.3%	79.4µM*
Cc1ccc2[nH]c(=O)c(CN(Cc3ccccc3)Cc3nnnn3Cc3ccco3)cc2c1	nt	-3.6%	nt	-16.8%	nt
COc1ccc(N=C2SCC(c3ccc(C)cc3)=NN2CCO)cc1	-7.8%	-10.1%	?	0.3%	50.1µM*
S=C(c1cn(CCOc2ccccc2)c2ccccc12)N1CCCC1	?	-5.0%	0.0%[57.4 µM]	-11.6%	35.5µM*
CCOC(=O)c1ccc2ncc(C(=O)OCC)c(NCCN3CCOCC3)c2c1	7.3%	-2.1%	-61.9%	-18.5%	-0.2%
Cc1ccc(CN(Cc2cc3cc4c(cc3[nH]c2=O)OCCO4)Cc2nnnn2Cc2ccco2)cc1	10µM*	-0.2%	-20.1%	?	12.6µM*
COC(=O)C(N)Cc1ccc(O)cc1 (configuration not stated)	7.8%	0.1%	0.0%	10.3%	-40.6%[59 µM]
CCC(=O)Nc1cc(C)c(O)c(-c2nc3ccccc3o2)c1	nt	nt	-10.4%	nt	nt
O=C(NC1CCCCC1)c1ccc2c(c1)-c1ccccc1C2	nt	nt	0.6%	nt	nt
N/C(=N\OC(=O)COc1ccc(Br)cc1)c1ccncc1	4.2%	0.0%	-2.2%	10.0%	-3.9%[59 µM]
N#Cc1nc(-c2ccccc2)oc1NCc1ccc2c(c1)OCO2	nt	nt	-8.8%	nt	nt
COC(=O)[C@@]1(Cc2ccc(F)cc2)[C@H]2c3cc(C(=O)N(C)C)n(Cc4ccc(C)o4)c3C[C@H]2CN1C(=O)c1ccccc1	15.8µM*	nt	?	nt	nt
COC(=O)[C@@H]1Cc2ncn(Cc3ccc(Cl)cc3)c2CN1C(=O)c1ccc(C(F)(F)F)cc1	nt	nt	49.0%	nt	nt
O=C(O)CCC(=O)Nc1sc2c(c1C(=O)Nc1cccc3ccccc13)CCCCC2	50.1µM*	-2.5%	?	?	22.4µM*
CC(=O)c1c(N2CCN(c3ccccc3)CC2)nc(=S)n(-c2ccccc2)c1C	79.4µM*	-0.7%	?	0.4%	-33.4%[59 µM]
C=CCn1c(SCC(=O)N(C)C2CCS(=O)(=O)C2)nnc1-c1ccccc1 (configuration not stated)	nt	-1.3%	-4.7%	16.9%	56.2µM*
C=CCN=C1NN=C(c2cc(C)n(CCOC)c2C)CS1	39.8µM*	-9.8%	?	1.6%	-4.5%[59 µM]
C(#CCn1c2ccccc2c2ccccc21)CN1CCOCC1	nt	nt	-5.3%	nt	nt
COc1ccc(N(C(=O)c2snc(C(N)=O)c2N)C(C(=O)NCc2ccccc2)c2ccc(O)cc2)cc1 (configuration not stated)	1.1%	-4.6%	-5.9%	3.3%	-1.4%
SMILES	Sfp PPTase inh	GRP78 ERSR act	ALOX12 inh	VDR inhibitor	G9a block
Cc1ccccc1C(=O)NC(=S)NCCC1=CCCCC1	11.8%	6.3%	22.4µM*	-10.3%	54.1%
Cc1ccc(S(=O)(=O)Nc2cc3c(C(=O)O)c(C)oc3c3ccccc23)c(C)c1	12.4%	0.4%	?	-8.2%	50.1µM*
COc1ccc(-c2cc(C)no2)cc1S(=O)(=O)N1CC(C)Oc2ccccc21 (configuration not stated)	nt	1.5%	-16.6%	11.0%	-19.9%[59 µM]
CCOc1ccc(NC(=S)NNC(=O)c2ccc(Br)cc2)cc1	18.2%	5.4%	?	6.7%	35.5µM*
CCOC(=O)Cn1cnc2c1c(=O)n(C)c(=O)n2C	nt	nt	8.6%	nt	nt
CCC(CC)c1nnc(NC(=O)c2nc3nc(C)cc(C)n3n2)s1	56.2µM*	5.4%	?	7.1%	5.62µM*
Cc1cccc(N=C2NN=C(c3c(C)[nH]c4ccccc34)CS2)c1	39.8µM*	1.3%	?	-10.2%	?
Cc1cccc(C(=O)N2CCC(=O)N([C@H](COCc3cccc(Cl)c3)Cc3ccccc3)CC2)c1	9.2%	-0.6%	?	-7.3%	4.2%[59 µM]
COc1ccc(/C=N/OC(=O)COc2cc(C)cc(C)c2)cc1COc1ccc(F)cc1	nt	nt	-0.3%	nt	nt
COc1cccc(CN2CCCCCC2c2cccs2)c1OC (configuration not stated)	nt	nt	-4.6%	nt	nt
CCOC(=O)c1oc2c(c1C)/C(=N\OC(C)=O)CCC2	nt	nt	-0.2%	nt	nt
CCCc1cc(CN(C)c2nc(CCN)nc3sc(C)c(C)c23)[nH]n1	nt	nt	54.9%	nt	nt
COc1cccc(NC(=O)C(Sc2nnc(Nc3ccccc3C)s2)c2ccccc2)c1 (configuration not stated)	18.4%	-3.4%	-11.4%	-10.8%	?
COc1ccc(OC)c(NC(=O)c2nc(S(=O)(=O)Cc3ccc(F)cc3)ncc2Cl)c1	nt	-10.0%	-0.4%	?	7.08µM*
O=C(O)C1C2CCC(C2)C1C(=O)NCCCn1ccnc1 (configuration not stated)	-11.2%	-2.9%	-24.9%	-9.4%	-4.5%[59 µM]
CCOC(=O)CNc1cccc(C(=O)O)c1	nt	nt	-28.5%	nt	nt
CCCN(CCC)C(=O)CC(c1ccccc1)c1ccco1 (configuration not stated)	44.7µM*	-1.0%	-56.8%	-12.1%	nt
O=C(SCc1c(O)c2ccccc2oc1=O)c1ccccc1	nt	-4.7%	28.2µM*	nt	nt
Cc1cc(C=C2C(=O)CCCC2=O)c(C)n1-c1ccccc1	2.9%	-8.2%	?	-11.6%	50.1µM*
COc1ccc(-c2cc(C(=O)O)c3cc(C)cc(C)c3n2)cc1	nt	nt	-43.0%	nt	nt
COc1cc(NC(=S)NCCc2ccc(S(N)(=O)=O)cc2)c(OC)cc1Cl	15.8µM*	-5.2%	-23.9%	-21.9%	?
Cc1oc(/N=C/c2ccc(O)cc2O)c(C#N)c1C	-18.8%	-2.8%	?	-6.9%	44.7µM*
